Measurements taken from PubChem BioAssay AID1159580 (chemical genetic matrix, 2015).
Where “and” joins values, the source holds several entries; their conditions need not be identical. Identical values can stand only once. Among all 5,500 compounds or so, about 2,000 (36%) were called active. About 18% were inconclusive and are not listed. Rule as the data show it: active = normalized growth mostly below about 0.91 (no sharp cut-off); inconclusive = no clear call, values can overlap the other calls; inactive = mostly above about 0.92. This is one part of the list.

Assay: chemical genetic growth profiling, strain panel (AID 1159580);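 also: tested at 20 µM; growth read once vehicle control cultures reached saturation at 30 °C; 1 = growth at the plate median or of vehicle wells; lower values mean less growth of the strain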
Settings: S. cerevisiae deletion strains, growth OD

Measured: normalized growth

CC(=O)O[C@H]1C[C@@H](OC(C)=O)C(C)(C)C2C[C@@H](OC(C)=O)[C@]3(C)C(CC[C@@]4(C)[C@H](c5ccoc5)C(=O)[C@H]5O[C@]543)[C@]21C (stereo partly drawn)
inactive: locus YAL021C, strain ccr4, stronger effect = lower value 0.992 | locus YAL026C, strain drs2, stronger effect = lower value 0.991 | locus YAL030W, strain snc1, stronger effect = lower value 0.99 | locus YBL061C, strain skt5, stronger effect = lower value 1 | locus YBR009C, strain hhf1, stronger effect = lower value 1 | locus YBR021W, strain FUR4, stronger effect = lower value 0.966 | locus YBR023C, strain chs3, stronger effect = lower value 1.01 | locus YBR171W, strain sec66, stronger effect = lower value 1 | locus YBR229C, strain ROT2, stronger effect = lower value 1.01 | locus YBR231C, strain swc5, stronger effect = lower value 1 | locus YBR279W, strain paf1, stronger effect = lower value 1 | locus YCL011C, strain gbp2, stronger effect = lower value 1.01 | locus YCL016C, strain dcc1, stronger effect = lower value 0.998 | locus YCL029C, strain bik1, stronger effect = lower value 1.01 | locus YCL061C, strain MRC1, stronger effect = lower value 0.997 | locus YCL069W, strain vba3, stronger effect = lower value 1 | locus YCR088W, strain abp1, stronger effect = lower value 0.995 | locus YDL005C, strain med2, stronger effect = lower value 0.986 | locus YDL035C, strain GPR1, stronger effect = lower value 0.969 | locus YDL040C, strain nat1, stronger effect = lower value 0.995 | locus YDL074C, strain BRE1, stronger effect = lower value 0.975 | locus YDL101C, strain DUN1, stronger effect = lower value 1.02 | locus YDL134C, strain PPH21, stronger effect = lower value 1.02 | locus YDL185W, strain tfp1, stronger effect = lower value 1.02 | locus YDL192W, strain arf1, stronger effect = lower value 1.01 | locus YDR001C, strain nth1, stronger effect = lower value 0.981 | locus YDR069C, strain doa4, stronger effect = lower value 0.993 | locus YDR101C, strain arx1, stronger effect = lower value 0.994 | locus YDR137W, strain rgp1, stronger effect = lower value 0.935 | locus YDR150W, strain NUM1, stronger effect = lower value 1.02 | locus YDR159W, strain sac3, stronger effect = lower value 1.02 | locus YDR162C, strain NBP2, stronger effect = lower value 0.987 | locus YDR195W, strain ref2 0.985 | locus YDR297W, strain sur2, stronger effect = lower value 0.996 | locus YDR318W, strain mcm21, stronger effect = lower value 1.01 | locus YDR334W, strain swr1, stronger effect = lower value 0.991 | locus YDR335W, strain msn5, stronger effect = lower value 0.994 | locus YDR388W, stronger effect = lower value 1.04 | locus YDR392W, strain spt3, stronger effect = lower value 1.02 | locus YDR502C, strain sam2, stronger effect = lower value 1.02 | locus YEL003W, strain gim4, stronger effect = lower value 1 | locus YEL037C, strain rad23, stronger effect = lower value 1 | locus YEL061C, strain CIN8 (second series), stronger effect = lower value 0.995 | locus YEL061C, strain CIN8, stronger effect = lower value 1.01 | locus YER015W, strain faa2, stronger effect = lower value 1.01 | locus YER016W, strain bim1, stronger effect = lower value 0.997 | locus YER110C, stronger effect = lower value 1.03 | locus YER111C, strain swi4, stronger effect = lower value 1 | locus YER155C, strain BEM2 (second series), stronger effect = lower value 0.998 | locus YER155C, strain BEM2, stronger effect = lower value 1.02 | locus YER167W, strain BCK2, stronger effect = lower value 1.01 | locus YFR010W, strain ubp6, stronger effect = lower value 0.989 | locus YGL078C, strain dbp3, stronger effect = lower value 1 | locus YGL086W, strain mad1, stronger effect = lower value 1.01 | locus YGL167C, strain pmr1, stronger effect = lower value 1 | locus YGL173C, strain kem1, stronger effect = lower value 1.01 | locus YGL227W, strain vid30, stronger effect = lower value 0.996 | locus YGL240W, strain doc1, stronger effect = lower value 1.01 | locus YGL248W, strain PDE1, stronger effect = lower value 1.02 | locus YGL253W, strain hxk2, stronger effect = lower value 1 | locus YGR135W, strain pre9, stronger effect = lower value 1.05 | locus YGR252W, strain gcn5, stronger effect = lower value 0.996 | locus YHR013C, strain ard1, stronger effect = lower value 1.01 | locus YHR027C, strain rpn1, stronger effect = lower value 0.99 | locus YHR030C, strain SLT2, stronger effect = lower value 1.01 and 0.945 | locus YHR079C, strain IRE1 (second series), stronger effect = lower value 1.03 | locus YHR079C, strain IRE1, stronger effect = lower value 0.925 | locus YHR094C, strain hxt1, stronger effect = lower value 1.03 | locus YHR129C, strain ARP1, stronger effect = lower value 1.02 | locus YHR142W, strain chs7, stronger effect = lower value 1 | locus YHR200W, strain rpn10, stronger effect = lower value 1.02 | locus YIL066C, strain RNR3, stronger effect = lower value 0.98 | locus YIL073C, strain SPO22, stronger effect = lower value 1.01 | locus YIL125W, strain kgd1, stronger effect = lower value 1.01 | locus YIR030C, strain dcg1, stronger effect = lower value 1.02 | locus YJL092W, strain hpr5, stronger effect = lower value 1.01 | locus YJL095W, strain BCK1 (second series), stronger effect = lower value 1 | locus YJL095W, strain BCK1, stronger effect = lower value 1.03 and 0.969 | locus YJL115W, strain asf1, stronger effect = lower value 0.987 | locus YJL129C, strain trk1, stronger effect = lower value 0.973 | locus YJL134W, strain LCB3, stronger effect = lower value 1.02 | locus YJL154C, strain vps35, stronger effect = lower value 0.991 | locus YJL164C, strain tpk1, stronger effect = lower value 1 | locus YJL166W, strain qcr8, stronger effect = lower value 1.01 | locus YJL168C, strain set2, stronger effect = lower value 1.04 | locus YJL187C, strain SWE1 (second series), stronger effect = lower value 1.02 | locus YJL187C, strain SWE1, stronger effect = lower value 1 | locus YJR066W, strain TOR1, stronger effect = lower value 0.888 | locus YJR075W, strain HOC1, stronger effect = lower value 1.04 | locus YKL009W, strain mrt4, stronger effect = lower value 0.898 | locus YKL068W, stronger effect = lower value 1.02 | locus YKL085W, strain MDH1 (second series), stronger effect = lower value 1.01 | locus YKL085W, strain MDH1, stronger effect = lower value 1.01 | locus YKL160W, strain elf1, stronger effect = lower value 0.996 | locus YKL190W, strain CNB1, stronger effect = lower value 1.01 | locus YKR001C, strain vps1, stronger effect = lower value 0.993 | locus YKR026C, strain gcn3, stronger effect = lower value 0.997 | locus YKR091W, strain srl3, stronger effect = lower value 0.995 | locus YLL001W, strain dnm1, stronger effect = lower value 1 | locus YLL026W, stronger effect = lower value 1 | locus YLL041C, strain sdh2, stronger effect = lower value 0.994 | locus YLR027C, strain aat2, stronger effect = lower value 1.02 | locus YLR039C, strain RIC1, stronger effect = lower value 1.02 | locus YLR058C, strain SHM2, stronger effect = lower value 1.01 | locus YLR102C, strain apc9, stronger effect = lower value 1.02 | locus YLR113W, strain HOG1, stronger effect = lower value 1.03 | locus YLR221C, strain rsa3, stronger effect = lower value 1 | locus YLR258W, strain gsy2, stronger effect = lower value 0.995 | locus YLR262C, strain YPT6 (second series), stronger effect = lower value 0.95 | locus YLR268W, strain sec22, stronger effect = lower value 0.982 | locus YLR320W, strain mms22, stronger effect = lower value 1 | locus YLR330W, strain CHS5, stronger effect = lower value 1.02 | locus YLR342W, strain FKS1, stronger effect = lower value 1.01 | locus YLR357W, strain rsc2, stronger effect = lower value 1.01 | locus YLR370C, strain arc18, stronger effect = lower value 1 | locus YLR371W, strain rom2, stronger effect = lower value 1.03 | locus YLR384C, strain iki3, stronger effect = lower value 0.995 | locus YLR418C, strain cdc73, stronger effect = lower value 1.05 | locus YML016C, strain PPZ1, stronger effect = lower value 1.01 | locus YML032C, strain rad52, stronger effect = lower value 0.995 | locus YML120C, strain ndi1, stronger effect = lower value 1 | locus YML124C, strain tub3, stronger effect = lower value 1.02 | locus YMR058W, strain fet3, stronger effect = lower value 0.99 | locus YMR078C, strain ctf18, stronger effect = lower value 1.01 | locus YMR125W, strain sto1, stronger effect = lower value 0.978 | locus YMR129W, stronger effect = lower value 1 | locus YMR205C, strain PFK2, stronger effect = lower value 1.01 | locus YMR223W, strain ubp8, stronger effect = lower value 1.01 | locus YMR231W, strain pep5, stronger effect = lower value 0.978 | locus YMR307W, strain GAS1, stronger effect = lower value 0.931 | locus YNL067W, strain RPL9B, stronger effect = lower value 1.04 | locus YNL071W, strain lat1, stronger effect = lower value 0.996 | locus YNL128W, strain TEP1, stronger effect = lower value 0.991 | locus YNL153C, strain GIM3, stronger effect = lower value 1.02 | locus YNL183C, strain NPR1, stronger effect = lower value 0.904 | locus YNL209W, strain ssb2, stronger effect = lower value 1 | locus YNL233W, strain BNI4, stronger effect = lower value 0.973 | locus YNL248C, strain rpa49, stronger effect = lower value 0.969 | locus YNL250W, strain rad50, stronger effect = lower value 1.06 | locus YNL271C, strain bni1, stronger effect = lower value 1.01 | locus YNL298W, strain CLA4, stronger effect = lower value 1.01 | locus YNL307C, strain MCK1, stronger effect = lower value 1.02 | locus YNL322C, strain KRE1 (second series), stronger effect = lower value 1.01 | locus YNR049C, strain mso1, stronger effect = lower value 1.01 | locus YNR052C, strain pop2, stronger effect = lower value 1.02 | locus YOL006C, strain TOP1, stronger effect = lower value 0.962 | locus YOL012C, strain htz1 1.21 | locus YOL147C, strain pex11, stronger effect = lower value 1.03 | locus YOR001W, strain rrp6, stronger effect = lower value 0.985 | locus YOR061W, strain CKA2, stronger effect = lower value 0.998 | locus YOR069W, strain VPS5, stronger effect = lower value 1.02 | locus YOR070C, strain gyp1, stronger effect = lower value 1 | locus YOR080W, strain dia2, stronger effect = lower value 1.01 | locus YOR083W, strain WHI5, stronger effect = lower value 0.991 | locus YOR106W, strain vam3, stronger effect = lower value 0.985 | locus YOR136W, strain idh2, stronger effect = lower value 1.01 | locus YOR144C, strain elg1, stronger effect = lower value 1.02 | locus YOR184W, strain ser1, stronger effect = lower value 0.965 | locus YOR231W, strain MKK1, stronger effect = lower value 0.919 | locus YOR265W, strain rbl2, stronger effect = lower value 0.997 | locus YOR270C, strain vph1, stronger effect = lower value 0.875 | locus YOR290C, strain snf2, stronger effect = lower value 1 | locus YOR316C, strain cot1, stronger effect = lower value 1.02 | locus YPL051W, strain arl3, stronger effect = lower value 1.01 | locus YPL078C, strain atp4, stronger effect = lower value 0.991 | locus YPL106C, strain sse1, stronger effect = lower value 1.05 | locus YPL240C, strain hsp82, stronger effect = lower value 0.998 | locus YPL256C, strain CLN2, stronger effect = lower value 0.994 | locus YPR119W, strain clb2, stronger effect = lower value 1.02 | locus YPR141C, strain kar3, stronger effect = lower value 1.03 | locus YPR163C, strain tif3, stronger effect = lower value 1.02 | locus YPR167C, strain met16, stronger effect = lower value 1.01 | strain wtn01, stronger effect = lower value 0.987
